Test results: PubChem BioAssay AID504582 (Broad Institute, 2011)
Among all 340,000 compounds or so, about 2,300 (0.68%) were called active. The sample holds actives, similar compounds and a random draw of the others, so the mix is not that of the screen. Values without a mark were called inactive. Rule as the data show it: active = growth rescue above about 28% (passing the limit was not always enough); inconclusive = no clear call, values can overlap the other calls.

Assay: rescue of yeast from PfHsp40 toxicity, primary screen, S. cerevisiae, ATP luminescence (AID 504582);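 also: yeast W303a lacking pdr1 and pdr3 grown in galactose medium; growth measured after three days at 30 °C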
Details: S. cerevisiae expressing PfHsp40, growth rescue, at 12.5 µM, active compounds read high
`COc1cccc(CNC(=O)CCC2CCCN(C(=O)c3cc(C)[nH]n3)C2)c1` (stereo not drawn) showed a growth rescue of 1.27%. In the case of `Oc1ccc(Br)cc1/C=N/Nc1ccccn1`, the growth rescue is reported as 246% (active). In the case of `CC(C)(C)NC(=O)C(c1ccc(Cl)cc1)N(CCO)C(=O)c1snc(C(N)=O)c1N` (stereo not drawn), the growth rescue is reported as -0.519%. Compound `COc1cc(C(=O)NCc2ccncc2)cc(Br)c1OCc1ccccc1` has a growth rescue of 1.27%. `CCCCCN1CC(O)=C(c2ccccc2)C1=N` showed a growth rescue of 1.8%. Work on `O=C(NCCC1=CCCCC1)c1ccc(-n2cncn2)cc1` yielded a growth rescue of 0.575%. `CCC(CC)NC(=O)/C=C/c1cccc([N+](=O)[O-])c1` gave a growth rescue of -2.62%. `Cn1c(C(=O)N2CCCC(C(=O)NCc3ccccc3)C2)cc2sccc21` (stereo not drawn) gave a growth rescue of 0.412%. Work on `O=C(Cc1ccc(Br)cc1)NCCc1ccccc1` yielded a growth rescue of 1.3%. For `Cc1ccc2[nH]c(=O)c(CN(CCCN(C)C)C(=O)Nc3cccc(Cl)c3)cc2c1`, the growth rescue was -0.771%. In the case of `CC(=O)Oc1ccc(C)cc1N1C(=O)c2ccc(C(=O)O)cc2C1=O`, the growth rescue is reported as 103% (active). In the case of `Cc1ccc2c(c1)N(CC(=O)NCCCN1CCCCC1)C(=O)c1cccnc1O2`, the growth rescue is reported as -0.596%. Compound `CCCCCC(=O)N1CCN(S(=O)(=O)c2ccc3c(c2)OCCCO3)CC1` has a growth rescue of 1.79%. In the case of `Cc1ccccc1CSCCNC(=O)c1ccc(Cl)c(S(=O)(=O)N2CCOCC2)c1`, the growth rescue is reported as 1.98%. Work on `CCC/C(=N\O)c1c[nH]c2ccccc12` yielded a growth rescue of 0.247%. In the case of `O=C(Nc1ccc(OC(F)(F)F)cc1)c1ccc2c(c1)no[n+]2[O-]`, the growth rescue is reported as 178% (active). `Cc1cc(NC(=O)CN2CCCC(C)C2)n(-c2nc3ccccc3s2)n1` (stereo not drawn) showed a growth rescue of -1.25%. Compound `C=CCN1CC(C)/C(=N\O)CC1C` (stereo not drawn) has a growth rescue of -0.962%. `S=c1c2[nH]cnc2ncn1CCSc1ncnc2nc[nH]c12` gave a growth rescue of -2.56%. In the case of `CN(Cc1ccc(F)cc1)C(=O)CN1C(=O)c2ccccc2S1(=O)=O`, the growth rescue is reported as -1.04%. `COc1cc(C)c(C)cc1S(=O)(=O)N1CCCc2ccccc21` showed a growth rescue of -0.881%. With `CC(NC(=O)c1ccco1)C(=O)Nc1nc(-c2ccccn2)cs1` (stereo not drawn) the growth rescue was -0.236%. `Cc1ccccc1C(=O)Nc1ccccc1NC(=O)c1ccccc1C` showed a growth rescue of -1.3%. Compound `CCOC(=O)C1CCN(Cc2coc3ccc(Cl)cc3c2=O)CC1` has a growth rescue of -0.75%. In the case of `CC(C)(CNC(=O)c1ccc(Cl)c(S(=O)(=O)N2CCc3ccccc3C2)c1)N1CCOCC1`, the growth rescue is reported as -1.18%. In the case of `COc1ccccc1C1CCN(C(=S)Nc2ccc(Br)cc2)CC1`, the growth rescue is reported as 41.2% (active). Compound `CCOc1ccc(C(CC(=O)O)NC(=O)Cc2ccccc2)cc1OC` (stereo not drawn) has a growth rescue of -0.249%. For `Cc1c(C(=O)N(C)CCc2cnn(C)c2)oc2c(F)cccc12`, the growth rescue was 6.8%. `COc1ccc(OCc2ccc(-c3nc4ccccc4c(=O)n3N)o2)cc1` gave a growth rescue of 0.704%. With `COc1cc(C)ccc1OCC(=O)OCC(=O)c1ccc[nH]1` the growth rescue was 62.4% (active). For `CSCc1cc(N2CCOCC2)nc(SCc2ccc(Cl)cc2Cl)n1`, the growth rescue was 21.9%. For `CC1(C)C2CCC1(C)C(OC(=O)c1ccc(O)cc1)C2` (stereo not drawn), the growth rescue was 518% (active). For `O=C(Cn1c(NCCO)nc2ccccc21)c1ccc(Cl)cc1Cl`, the growth rescue was 0.311%. Work on `O=c1c2ccccc2ccc2ccc(P(=O)(O)O)cc12` yielded a growth rescue of -0.021%. Compound `CC1CCCC(NC(=O)c2cc(S(=O)(=O)N3CCCCC3)ccc2Cl)C1C` (stereo not drawn) has a growth rescue of 2.29%. With `CCc1cc(C(=O)c2ccc(OC)cc2)c(NC(=O)CN2CCN(C)CC2)s1` the growth rescue was -1.5%. In the case of `CCCCNC(=O)N(O)C1N(/N=C/c2ccc(N(C)C)cc2)C(=S)SC1(C)C` (stereo not drawn), the growth rescue is reported as -1.02%. `CCOc1ccc(NC(=O)N2CC=C(n3c(=O)[nH]c4ccccc43)CC2)cc1` gave a growth rescue of -0.78%. `Cc1cccc(NC(=O)Nc2cccc(Oc3c(F)c(F)c(F)c(F)c3F)c2)c1` showed a growth rescue of -0.315%. With `CC1=CC(C)(C)N(C(=O)CSc2nnc(-c3ccccc3)o2)c2ccc(C)cc21` the growth rescue was 81.1% (active). For `CC(=O)c1ccc(OCC(O)CN2CCN(S(=O)(=O)c3cccc(Br)c3)CC2)cc1` (stereo not drawn), the growth rescue was 26.4% (active). For `Cc1ccc(CNC(=O)CC2Sc3ccccc3NC2=O)cc1` (stereo not drawn), the growth rescue was 0.304%. `Cc1ccc2c(C)c(C(=O)N(C)CCC3CCCCO3)oc2c1C` (stereo not drawn) showed a growth rescue of 15.7%. `CCC1CCCCN1CCNC(=O)c1[nH]c(C)c(C(C)=O)c1C` (stereo not drawn) showed a growth rescue of -0.34%. For `CSCCC(NC(=O)COc1ccccc1)C(=O)OCCOc1ccc(F)cc1` (stereo not drawn), the growth rescue was -0.578%. In the case of `CC(=O)Nc1ccc(S(=O)(=O)NCC(=O)OCC(=O)c2ccc[nH]2)cc1`, the growth rescue is reported as -1.02%. Compound `O=C(CSc1n[nH]c(-c2cccnc2)n1)Nc1ccc(Cl)cc1` has a growth rescue of -2.05%. For `CCCCCCCCCCCCn1ccc(=N)cc1`, the growth rescue was 174% (active). For `O=C(NC1=CC(=O)c2ccccc2C1=O)c1ccccc1`, the growth rescue was 300% (active). `COc1ccc2[nH]c3c(c2c1)CCN[C@H]3C` gave a growth rescue of -1.47%. Work on `O=C(NCCCn1ccnc1)c1cc(-c2ccccc2)on1` yielded a growth rescue of -0.876%. Work on `O=C1CN(C(=O)c2cc(F)cc(F)c2)c2ccccc2N1` yielded a growth rescue of -0.198%. `COc1ccnc(Oc2ccccc2)c1-c1ncn[nH]1` gave a growth rescue of -2.24%. For `COc1cc(C(=O)NC2CCN(C)CC2)ccc1Nc1ncc2c(n1)N(C1CCC(O)CC1)CCC(=O)N2C` (stereo not drawn), the growth rescue was 44.4% (active). In the case of `COc1cnc(-c2ccccn2)nc1Oc1ccc(C(C)(C)C)cc1`, the growth rescue is reported as 162% (active). For `CCCCn1nc(C(=O)Nc2cccc(C(=O)NC3CC3)c2)c2ccccc2c1=O`, the growth rescue was 1.46%. In the case of `Cc1ccsc1-c1nc(CSCC(=O)NCCN2CCCC2)c(C)o1`, the growth rescue is reported as 35.6% (active). Work on `COc1ccc(C(=O)N(C)CC(O)c2ccccc2)cc1OC1CCN(C(C)=O)CC1` (stereo not drawn) yielded a growth rescue of 2.54%.
